Screening results deposited in PubChem BioAssay by National Center for Advancing Translational Sciences (NCATS).
KB-V1 MDR tox: qHTS assay for MDR1-selective chemotherapeutics: Primary screen using the drug-selected MDR subline cells KB-V1; KB-V1 MDR cells viability, CellTiter-Glo, 72 h; Potency, µM (highest dose often 46.1 µM), actives largely listed as cytotoxic; 400,000 tested, 3.4% active; also: % is scaled to controls: 0 for no effect and ±100 for the full control effect; nearly all actives have a fitted effect of over 60% in size
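Potencies derive from concentration-effect curves fitted to normalized luminescence (CellTiter-Glo) of KB-V1 cells treated for 72 h at 37 degrees C in phenol-red-free DMEM containing 10% FBS.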
ATXN2 expr inh: Primary qHTS for Inhibitors of ATXN expression. Potency, µM (highest dose often 57 µM), inactives show top-dose activity change, negative = inhibition, hits mostly inhibitors. AID 1745845, 2022. 360,000 tested, 0.72% active. HEK-293 ATXN2-luciferase reporter, luminescence, 24 h; also: % is scaled to controls: 0 for no effect and ±100 for the full control effect; nearly all actives have a fitted effect of over 55% in size
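qHTS (up to 57 uM final) was run with 24 h compound exposure of reporter cells at 37 °C. Each well was multiplexed: SteadyGlo luminescence measured ATXN2-luciferase expression after a fluorogenic Gly-Phe-AFC viability readout (25 uM final).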
HT1080NT lethal: qHTS for induction of synthetic lethality in tumor cells producing 2HG: qHTS for the HT-1080-NT fibrosarcoma cell line. HT-1080-NT fibrosarcoma viability, CellTiter-Glo ATP luminescence, 48 h. Potency, µM (series often up to 46.1 µM), for inactives: at the top dose activity, negative = less viability, usual class: cytotoxic. 360,000 tested, 1.6% active. AID 686970, 2013;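 also: NT is the 2HG producing partner of a matched IDH1 knockdown line; 0% = DMSO-treated cells and -100% = media-only wells without cells; nearly all actives have a fitted effect of over 55% in size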
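A 48-hour cytotoxicity screen used HT-1080-NT cells plated 2 hours before compound delivery. ATP-based CellTiter-Glo luminescence measured viability, normalized to DMSO and no-cell controls.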
HT1080 IDH1KD tx: qHTS for induction of synthetic lethality in tumor cells producing 2HG: qHTS for the HT-1080-IDH1KD cell line; 360,000 tested, 2% active; AID 686971, 2013; HT-1080 IDH1 knockdown viability, ATP luminescence, 48 h; Potency, µM (doses to about 46.1 µM), for inactives: at the highest dose activity, negative = toxicity, hits mostly cytotoxic;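 also: 0% = DMSO wells and -100% = cell-free medium wells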
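CellTiter-Glo luminescence after 48 h compound exposure at 37 degrees C of IDH1-knockdown HT-1080 cells in 5% FBS RPMI. %Activity scaled between DMSO wells and cell-free media wells, with curves fitted and assigned curve classes.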
ATXN viability: Viability Counterscreen for Primary qHTS for Inhibitors of ATXN expression | S2 cells (HEK-293 line with an ATXN2-luciferase reporter) viability, CellTiter-Fluor protease fluorescence, 24 h | Potency, µM (highest dose often 56.7 µM), most hits filed as cytotoxic | 400,000 tested, 0.49% active | AID 651635, 2014; also: nearly all actives have a fitted effect of over 40% in size
KB-3-1 cytotox: qHTS assay for MDR1-selective chemotherapeutics: Primary screen using the parental adenocarcinoma cell KB-3-1. KB-3-1 viability, CellTiter-Glo ATP luminescence, 72 h. Potency, µM (doses to about 46.1 µM), most hits filed as cytotoxic. 400,000 tested, 1.4% active; also: % is scaled to controls: 0 for no effect and ±100 for the full control effect; nearly all actives have a fitted effect of over 60% in size
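KB-3-1 cells, DMEM (no phenol red) + 10% FBS; compound by pin transfer, 72 h, 37 °C. Readout: CellTiter-Glo luminescence after 10 min. Data normalized, curve-fitted.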
An asterisk follows results filed as active; i = inactive; ? = inconclusive; . = not tested or not shown. In the library only some 6.2% were active in any assay of this set; here they are far more common. Calls follow the shape of the dose curve; as a rule, active = well fitted curve in the direction sought with a large enough effect; inconclusive = small, poorly fitted or top-dose-only effect, or another doubt; inactive = no such curve, though single readings can be large; an effect the other way counts as inactive or inconclusive. Potency is read from the fitted curve at half-maximal effect.

SMILES	KB-V1 MDR tox	ATXN2 expr inh	HT1080NT lethal	HT1080 IDH1KD tx	ATXN viability	KB-3-1 cytotox
CC=C1NC(=O)[C@H]2CSSCCC=C[C@H](CC(=O)N[C@H](C(C)C)C(=O)N2)OC(=O)[C@H](C(C)C)NC1=O	.	5%	.	.	.	.
Cc1cccc(NC(=O)c2oc3ccccc3c2NC(=O)Cc2coc3cc(C)cc(C)c23)c1	i	16%	.	.	i	i
CCN(CC)S(=O)(=O)c1ccc(NC(=O)CN(c2ccccc2)S(=O)(=O)N(C)C)cc1	?	-11%	.	.	i	i
Cc1cccc(N2CCN(C(=O)CS(=O)(=O)c3cccc4nsnc34)CC2C)c1 (stereo unspecified)	?	9%	.	.	i	i
CC(C)c1ccc(CN2CCC(n3nccc3NC(=O)C3CCCC3)CC2)cc1	5.2µM*	.	-28%	-20%	i	i
O=C(COc1ccccc1)Nc1nc(-c2ccc(S(=O)(=O)N3CCOCC3)cc2)cs1	i	-25%	-10%	-20%	?	i
Cc1sc2ncnc(SCC(=O)NC3CC3)c2c1C	21µM*	10%	-1%	-2%	i	i
Cc1ccc(C2=NN(C(=O)CCl)C(c3cccs3)C2)o1 (stereo unspecified)	?	7.5µM*	4.6µM*	2.3µM*	.	?
CCOc1ccc(N2C(=O)CC(SCCN)C2=O)cc1 (stereo unspecified)	i	-9%	7%	11%	i	i
CC(C)(C)SCCNC(=O)CN(c1ccc(F)c(Cl)c1)S(C)(=O)=O	18µM*	0%	-1%	-11%	i	i
CSc1ccc(Cn2c(C)c(C(=O)NCc3ccc4c(c3)OCCO4)sc2=O)cc1	18µM*	-36%	0%	-30%	i	i
O=C(Cc1ccccc1)NCC1COc2ccccc2O1 (stereo unspecified)	i	10%	-1%	-21%	i	i
COc1cccc(OC)c1-c1nn2c(-c3ccccc3Cl)nnc2s1	9.2µM*	-9%	-2%	-9%	i	i
CCCNC(=O)C1(C)CCN1C(=O)C/C=C/c1ccccc1 (stereo unspecified)	?	12%	2%	0%	i	i
COc1ccc(-n2cc(-c3ccccc3)[nH]c2=S)c(OC)c1	i	-23%	?	?	i	16µM*
CCc1nc2ccc(C(=O)N(C)CC(=O)Nc3ccc(Cl)c(C(F)(F)F)c3)cc2nc1CC	i	-25%	?	21µM*	i	i
c1ccc(COc2ncnc3c2ncn3CCCNCC(c2ccccc2)c2ccccc2)cc1	?	?	16µM*	?	.	?
O=C1c2cccc(OCC(=O)N3CCCc4ccccc43)c2CCN1Cc1ccccc1	i	11%	1%	-2%	i	i
CC(=O)Nc1ccc(C=CC=Cc2cccc([N+](=O)[O-])c2)cc1	21µM*	28%	-2%	-30%	?	i
Brc1ccc(CSc2nnc(Cc3c[nH]c4ccccc34)o2)cc1	18µM*	-19%	-5%	-21%	i	i
CN(CC(=O)Nc1cccc(S(=O)(=O)N2CCCC2)c1)CC(=O)Nc1ccc(F)c(F)c1F	21µM*	-11%	-13%	2%	i	i
Cc1cccc(N2CCN(C(=O)c3ccc(Cl)c(S(=O)(=O)NCc4ccco4)c3)CC2)c1C	13µM*	?	?	16µM*	?	13µM*
Cc1ccc2ccc3cccnc3c2n1	?	?	-5%	-19%	?	12µM*
Oc1cccc(C(O)CNCc2ccc(OCc3ccc(Cl)cc3Cl)cc2)c1 (stereo unspecified)	?	-14%	23µM*	16µM*	i	i
Cc1nc2c(OCc3ccc(Cl)cc3)cccn2c1N(C)C(=O)CCC1CCCC1	?	5%	14%	18%	i	?
SMILES	KB-V1 MDR tox	ATXN2 expr inh	HT1080NT lethal	HT1080 IDH1KD tx	ATXN viability	KB-3-1 cytotox
COc1cc(/C=C/C(=O)OCC(=O)NCc2ccc(F)cc2)ccc1O	16µM*	-9%	?	?	i	?
CCOC(=O)N1CCN(Cc2ccc3c(c2)CN(C(=O)c2sc(C)nc2C)CCO3)CC1	.	.	.	.	i	.
COc1ccc(/C=C2/SC(=O)N(CCNC(=O)C3CC(=O)N(Cc4ccccc4)C3)C2=O)cc1 (stereo unspecified)	i	.	-13%	-12%	i	i
COc1ccccc1N(C(=O)CCl)c1cn(C(C)=O)c2ccccc12	15µM*	.	1.5µM*	7.3µM*	6.3µM*	?
Cc1nc(N)sc1-c1csc(Nc2ccccn2)n1	i	79%	-1%	-22%	i	i
CCOC(=O)COc1cccc2c(=O)n(CC(N)=O)ccc12	i	-2%	7%	4%	i	i
C=CC[C@@H](CC(=O)N(CCO)Cc1ccccc1)C(=O)N[C@@H](COC(=O)[C@@H](CC=C)CC(=O)OC(C)(C)C)Cc1c[nH]c2ccccc12	i	35µM*	?	?	20µM*	?
O=C(CSc1nc2nc(-c3cccs3)cc(C(F)(F)F)c2c(=O)[nH]1)Nc1ccc(F)c(F)c1	?	?	?	?	i	15µM*
COC(=O)c1c(NC(=O)c2ccccc2)sc2c1CC(C)(C)NC2(C)C	i	-11%	-3%	0%	i	i
Cc1ccc(C(=O)NCCc2cccc(Cl)c2)cc1[N+](=O)[O-]	16µM*	7%	-6%	8%	i	i
CCOC(=O)c1ccc(N2C(=O)c3[nH]nc(-c4ccc(OC)cc4)c3C2c2ccc(C)cc2)cc1 (stereo unspecified)	18µM*	?	.	.	?	?
